From the supplement of paper PMC6555819

Assays:
Test in all cases: PBM binding z-score (relative to random genomic background probes); higher = stronger binding; sequences stand for … in GC…GCGATTGACAGCGTAGAATGAAGG
[1] = test system: FXR:RXRa (NR concentration 270 nM, RXRa partner concentration 90 nM)
Procedure, shortened: (§1)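 Regression normalization was applied to scanned fluorescence from custom Agilent 4×180K protein-binding microarrays. Before scanning, arrays were incubated 1 h with ligand-free nuclear receptor dimers, and binding was detected with antibodies against each partner (one per run). Binding z-scores use the random background probes as reference.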

[2] = test system: LXRa:RXRa (NR concentration 270 nM, RXRa partner concentration 90 nM)
Procedure, shortened: as §1

[3] = test system: LXRa homodimer (NR concentration 270 nM)
Procedure, shortened: as §1

[4] = test system: LXRb:RXRa (NR concentration 270 nM, RXRa partner concentration 90 nM)
Procedure, shortened: as §1

[5] = test system: LXRb homodimer (NR concentration 270 nM)
Procedure, shortened: as §1

[6] = test system: PPARa:RXRa (NR concentration 270 nM, RXRa partner concentration 90 nM)
Procedure, shortened: as §1

[7] = test system: PPARg:RXRa (NR concentration 180 nM, RXRa partner concentration 90 nM)
Procedure, shortened: as §1

[8] = test system: PPARg:RXRa 270nM:90nM, anti-RXR (NR concentration 270 nM, RXRa partner concentration 90 nM)
Procedure, shortened: as §1

[9] = test system: PPARg:RXRa 30nM:10nM, anti-RXR (NR concentration 30 nM, RXRa partner concentration 10 nM)
Procedure, shortened: as §1

[10] = test system: PPARg:RXRa 90nM:30nM, anti-RXR (NR concentration 90 nM, RXRa partner concentration 30 nM)
Procedure, shortened: as §1

[11] = test system: PPARg:RXRa DBDmut IVT, anti-RXR (DBD mutation: RXRa K156A/R161A, NR concentration 270 nM, RXRa partner concentration 90 nM)
Procedure, shortened: as §1

[12] = test system: PPARg:RXRa IVT, anti-PPARg (NR concentration 270 nM, RXRa partner concentration 90 nM)
Procedure, shortened: as §1

[13] = test system: PPARg DBDmut:RXRa IVT, anti-PPARg (DBD mutation: PPARg1 K132A/R137A, NR concentration 270 nM, RXRa partner concentration 90 nM)
Procedure, shortened: as §1

[14] = test system: PPARg DBDmut IVT, anti-PPARg (DBD mutation: PPARg1 K132A/R137A, NR concentration 270 nM)
Procedure, shortened: as §1

[15] = test system: PPARg homodimer (NR concentration 180 nM)
Procedure, shortened: as §1

[16] = test system: PXR:RXRa (NR concentration 270 nM, RXRa partner concentration 90 nM)
Procedure, shortened: as §1

[17] = test system: PXR homodimer (NR concentration 270 nM)
Procedure, shortened: as §1

[18] = test system: RARa:RXR (NR concentration 270 nM, RXRa partner concentration 90 nM)
Procedure, shortened: as §1

[19] = test system: RARa homodimer (NR concentration 270 nM)
Procedure, shortened: as §1

[20] = test system: RARb:RXRa (NR concentration 270 nM, RXRa partner concentration 90 nM)
Procedure, shortened: as §1

Sequence	PBM binding z-score [1]	PBM binding z-score [2]	PBM binding z-score [3]	PBM binding z-score [4]	PBM binding z-score [5]	PBM binding z-score [6]	PBM binding z-score [7]	PBM binding z-score [8]	PBM binding z-score [9]	PBM binding z-score [10]	PBM binding z-score [11]	PBM binding z-score [12]	PBM binding z-score [13]	PBM binding z-score [14]	PBM binding z-score [15]	PBM binding z-score [16]	PBM binding z-score [17]	PBM binding z-score [18]	PBM binding z-score [19]	PBM binding z-score [20]
CGTCCAAGGTCAGCAGGTCAATGAAAGCGACGTG	6.32	4.32	0.919	3.56	-0.0922	5.37	5.19	5.03	1.33	3.38	3.22	3.95	-0.262	-0.753	2.98	4.21	0.593	5.49	0.0185	5.24
GCATATGGGTAATACAAGGTGAAAGTCCGATTGT	0.428	1.27	0.16	0.226	-0.552	1.46	0.928	1.03	0.412	0.777	3.34	2.47	0.702	0.516	0.3	0.344	0.0703	1.08	0.617	0.416
TCAGACAGGTGAAGGTAAGTCAGGTACGCAGTCG	0.571	0.454	-0.273	0.356	-0.365	0.993	0.552	2.03	4.06	2.93	2.4	1.07	-0.136	-0.843	1.02	0.265	0.282	0.741	0.234	1.08
AGTCAAAGTTAAGGACGAGGTAACGTAAAGCACG	-0.0625	-0.031	-0.464	-0.186	-0.644	0.245	0.85	0.357	0.301	0.179	-0.606	0.576	-0.425	0.362	-0.757	-0.127	0.18	1.19	0.205	0.889
CGTCCAAGGTCAATGCTAAGTCAGTGAAAGCATT	6.87	4.59	0.722	3.58	0.637	4.73	3.59	4.12	0.983	2.55	2.98	3.34	0.647	-0.584	2.4	3.51	0.823	4.32	0.642	5.01
TCATATAGGTCATACAGGTGAAAGTCGGCATCTA	6.18	5.45	1.98	4.49	1.72	5.68	7.05	6.57	5.26	6.25	6.93	6.78	2.18	2.34	2.69	3.62	1.06	4.44	2.39	4.2
ACTAGATGGTCAGCTGAGGTCACACACAATTCGG	4.73	3.89	2.33	3.48	0.584	3.6	1.95	2.13	0.736	1.61	0.982	2.14	1.06	0.428	2.89	5.58	1.53	4.43	1.34	3.75
TCTAGTAGGTTAGGGGCATTCAGAATGGCGTCGA	0.875	0.688	0.102	1.21	0.903	1.94	2	3.69	3.42	3.55	4.9	4.09	0.212	0.421	1.07	0.642	0.791	0.791	0.549	1.35
CAAACTAGGTCACAGAGGTCAAAGGCCGTGCGTA	7.21	6.33	6.87	5.9	1.61	6.36	10.5	8.37	7.41	8.58	8.7	8.85	6.92	3.61	5.45	6.54	10.8	7.58	2.81	5.22
CAACCTAGGTCAAGAGGTCAAAGTCCGCTTCCCG	6.93	6.34	6.16	5.73	1.82	5.97	7.35	6.76	3.67	5.86	4.75	5.45	0.0311	-0.16	5.72	6.26	2.37	7.74	2.15	5.42
ATCTCTAGGTAAGACTCAGTTCATTGAAGAACGC	0.66	1.1	1.32	0.779	1.11	0.841	0.175	0.381	0.0967	0.482	2.32	1.16	1.33	1.23	1.13	2.6	4.35	1.04	1.62	0.694
ATCTCTAGGTAACCAACTTCAGTGAATGCCGAAC	0.38	0.07	0.43	0.199	1.07	0.378	0.531	0.519	0.321	0.666	4.05	2.98	1.39	1.39	0.412	-0.17	0.34	0.0512	0.816	0.248
AGTCAAACTTCACTAGGTAACGTAAGATTCAGCT	-0.0326	-0.0348	-0.0758	0.0812	0.248	0.271	0.504	0.268	0.187	0.101	1.97	2.66	0.854	1.24	0.579	-0.238	0.241	-0.00905	-0.136	0.174
CGTCAAAGTTCAAATAAGGTAACGTAAAGCACGC	7.39	6.55	4.89	4.17	3.25	4.95	4.86	5.6	2.25	4.67	0.597	2.21	0.83	1.03	4.04	5.39	5.14	4.21	2.53	5.08
